Data on eight compounds can be found in PubChem BioAssay.

Molecules are shown by their SMILES. Values without a mark were called inactive. Activity calls are given as the source filed them. Cut-off read from the data, not from the text of the source, unless noted: active = inhibition above about 25%; inactive = the rest.

The target of assay [1] is Nuclear receptor coactivator 3 (Homo sapiens) (UniProt Q9Y6Q9). The assay can be described thus: SRC3 coactivator transcriptional activity inhibitors, confirmation, cell-based, luminescence, quadruplicate (AID 588792;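 active = mean inhibition over 43.08%, the solvent-only control mean plus 3 SD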;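 note: 0% = DMSO treated cells and 100% = gossypol at 36 µM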). To be noted: HEK293 GAL4-SRC3 luciferase reporter, at 3.6 µM, hits give high values.
Chain of Nuclear receptor coactivator 3 (Homo sapiens) (Q9Y6Q9 whole entry, looked up, the tested form may be a part): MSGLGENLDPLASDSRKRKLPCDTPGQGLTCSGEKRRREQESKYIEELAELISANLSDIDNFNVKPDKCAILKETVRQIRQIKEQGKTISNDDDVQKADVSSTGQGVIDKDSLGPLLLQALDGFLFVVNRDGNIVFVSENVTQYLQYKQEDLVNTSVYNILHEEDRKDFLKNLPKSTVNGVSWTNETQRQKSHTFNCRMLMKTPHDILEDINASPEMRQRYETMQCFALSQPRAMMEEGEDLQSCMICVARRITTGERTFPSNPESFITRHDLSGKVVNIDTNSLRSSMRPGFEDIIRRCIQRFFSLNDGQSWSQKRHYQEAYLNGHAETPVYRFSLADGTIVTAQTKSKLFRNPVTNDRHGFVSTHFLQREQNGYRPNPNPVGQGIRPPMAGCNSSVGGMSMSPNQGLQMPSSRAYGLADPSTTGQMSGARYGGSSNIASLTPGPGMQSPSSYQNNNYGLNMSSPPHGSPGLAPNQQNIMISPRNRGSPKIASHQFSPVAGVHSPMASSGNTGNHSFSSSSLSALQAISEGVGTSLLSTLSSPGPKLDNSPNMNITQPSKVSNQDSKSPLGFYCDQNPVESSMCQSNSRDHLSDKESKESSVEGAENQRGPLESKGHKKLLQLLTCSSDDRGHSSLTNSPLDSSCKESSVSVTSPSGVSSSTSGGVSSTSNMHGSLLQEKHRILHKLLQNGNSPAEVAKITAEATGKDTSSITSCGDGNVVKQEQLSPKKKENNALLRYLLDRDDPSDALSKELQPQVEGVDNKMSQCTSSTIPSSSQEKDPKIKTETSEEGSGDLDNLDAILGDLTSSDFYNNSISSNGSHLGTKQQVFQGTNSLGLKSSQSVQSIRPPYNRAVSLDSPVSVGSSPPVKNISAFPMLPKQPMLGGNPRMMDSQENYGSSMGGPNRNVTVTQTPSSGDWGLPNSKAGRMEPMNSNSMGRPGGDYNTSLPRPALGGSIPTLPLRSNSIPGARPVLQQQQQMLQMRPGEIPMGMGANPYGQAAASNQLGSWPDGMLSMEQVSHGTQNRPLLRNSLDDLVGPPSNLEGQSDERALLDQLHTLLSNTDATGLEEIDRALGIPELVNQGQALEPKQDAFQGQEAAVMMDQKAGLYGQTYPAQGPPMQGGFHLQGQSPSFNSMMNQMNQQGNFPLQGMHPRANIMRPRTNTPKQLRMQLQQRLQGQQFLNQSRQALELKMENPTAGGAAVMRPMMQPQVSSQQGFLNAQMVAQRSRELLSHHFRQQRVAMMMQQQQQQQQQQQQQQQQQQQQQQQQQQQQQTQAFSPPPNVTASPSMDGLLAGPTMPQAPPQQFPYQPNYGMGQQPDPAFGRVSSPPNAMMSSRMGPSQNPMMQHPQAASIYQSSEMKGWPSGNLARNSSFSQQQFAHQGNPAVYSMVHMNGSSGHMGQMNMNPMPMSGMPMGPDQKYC
Assay [2] relates to transactivating tegument protein VP16 (Human herpesvirus 1), Gal4-VP16 luciferase reporter. Description: VP16 transactivation inhibitors, counter-screen for SRC3 inhibitor project, cell-based, luminescence, high throughput (AID 588794; in the data active = inhibition above about 30%). The settings on record: mammalian cells, VP16-driven luciferase reporter luminescence; at 3.6 µM; hits give high values. Background: Counterscreens check selectivity or assay interference.

In assay [3] the target is Nuclear receptor coactivator 1 (Homo sapiens) (UniProt Q15788). The assay can be described thus: SRC1 coactivator transcriptional activity inhibitors, confirmation, cell-based, luminescence, quadruplicate (AID 588820;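 active = mean inhibition above 46.68%, the untreated control wells mean plus 3 SD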;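 note: 0% = DMSO wells and 100% = gossypol 36 µM treated wells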). To be noted: HEK293 GAL4-SRC1 luciferase reporter, at 3.6 µM, hits give high values.
Chain of Nuclear receptor coactivator 1 (Homo sapiens) (Q15788 whole entry, looked up, the tested form may be a part): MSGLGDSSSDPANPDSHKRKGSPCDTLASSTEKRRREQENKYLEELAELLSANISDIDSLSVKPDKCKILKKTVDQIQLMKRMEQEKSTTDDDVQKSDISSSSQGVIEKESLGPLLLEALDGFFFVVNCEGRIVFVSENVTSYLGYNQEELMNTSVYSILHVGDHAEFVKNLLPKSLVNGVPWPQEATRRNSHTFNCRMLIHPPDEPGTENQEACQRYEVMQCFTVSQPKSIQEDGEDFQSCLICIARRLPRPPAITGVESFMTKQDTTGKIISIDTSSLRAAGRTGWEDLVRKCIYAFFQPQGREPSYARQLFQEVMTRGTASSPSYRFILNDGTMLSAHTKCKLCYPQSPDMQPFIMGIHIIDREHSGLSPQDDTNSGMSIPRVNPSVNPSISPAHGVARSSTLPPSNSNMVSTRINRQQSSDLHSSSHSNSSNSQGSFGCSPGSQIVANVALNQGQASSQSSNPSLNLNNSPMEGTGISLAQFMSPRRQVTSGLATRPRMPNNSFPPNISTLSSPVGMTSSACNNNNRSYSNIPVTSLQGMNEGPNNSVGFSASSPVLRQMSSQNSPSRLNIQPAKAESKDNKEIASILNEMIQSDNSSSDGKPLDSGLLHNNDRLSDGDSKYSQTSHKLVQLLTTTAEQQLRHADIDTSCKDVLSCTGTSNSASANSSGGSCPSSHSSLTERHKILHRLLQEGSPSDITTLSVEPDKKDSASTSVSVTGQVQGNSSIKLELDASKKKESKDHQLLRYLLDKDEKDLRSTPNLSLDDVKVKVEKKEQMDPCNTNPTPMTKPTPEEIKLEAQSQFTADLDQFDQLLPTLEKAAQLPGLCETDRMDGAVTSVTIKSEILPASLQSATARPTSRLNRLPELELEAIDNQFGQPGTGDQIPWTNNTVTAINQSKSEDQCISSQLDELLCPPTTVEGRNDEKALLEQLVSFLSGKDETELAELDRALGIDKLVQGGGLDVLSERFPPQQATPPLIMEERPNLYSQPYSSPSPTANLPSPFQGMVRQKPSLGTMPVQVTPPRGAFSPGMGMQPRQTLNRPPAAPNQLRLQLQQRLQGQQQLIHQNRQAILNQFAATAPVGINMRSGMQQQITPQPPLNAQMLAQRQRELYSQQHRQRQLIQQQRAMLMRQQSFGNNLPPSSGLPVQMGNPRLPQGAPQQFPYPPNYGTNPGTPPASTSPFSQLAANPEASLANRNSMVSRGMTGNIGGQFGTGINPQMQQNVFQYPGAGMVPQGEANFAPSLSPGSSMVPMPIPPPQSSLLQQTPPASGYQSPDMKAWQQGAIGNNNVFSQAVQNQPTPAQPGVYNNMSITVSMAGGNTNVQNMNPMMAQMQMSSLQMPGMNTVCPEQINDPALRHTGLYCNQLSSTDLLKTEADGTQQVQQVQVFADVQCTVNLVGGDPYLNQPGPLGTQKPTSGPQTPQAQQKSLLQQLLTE
Assay [4] is described as follows: VP16 transactivation inhibitors, counter-screen for SRC1 inhibitor project, cell-based, luminescence, high throughput (AID 588824). The settings on record: cell-based VP16 transactivation luciferase luminescence; at 3.6 µM; hits give high values.
Assay [5] is described as follows: StAR promoter reporter inhibitors, counter-screen for LRH-1 inverse agonist project, cell-based, luminescence, high throughput (AID 651611; in the data active = inhibition above about 28%). To be noted: StAR promoter luciferase reporter counterscreen, at 3.6 µM, hits give high values.
The target of assay [6] is Nuclear receptor subfamily 5 group A member 2 (Homo sapiens) (UniProt O00482). Description: LRH-1 (NR5A2) inverse agonists, retest, confirmation, cell-based, luminescence (AID 651613; in the data active = inhibition above about 42%;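 note: HEK293T cells co-transfected with LRH-1 and StAR promoter luciferase reporter; 0% = vehicle wells and 100% = parental cells lacking receptor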). The settings on record: cell-based LRH-1 luciferase reporter, inverse agonism; at 3.6 µM; hits give high values.
Chain of Nuclear receptor subfamily 5 group A member 2 (Homo sapiens) (O00482 whole entry, looked up): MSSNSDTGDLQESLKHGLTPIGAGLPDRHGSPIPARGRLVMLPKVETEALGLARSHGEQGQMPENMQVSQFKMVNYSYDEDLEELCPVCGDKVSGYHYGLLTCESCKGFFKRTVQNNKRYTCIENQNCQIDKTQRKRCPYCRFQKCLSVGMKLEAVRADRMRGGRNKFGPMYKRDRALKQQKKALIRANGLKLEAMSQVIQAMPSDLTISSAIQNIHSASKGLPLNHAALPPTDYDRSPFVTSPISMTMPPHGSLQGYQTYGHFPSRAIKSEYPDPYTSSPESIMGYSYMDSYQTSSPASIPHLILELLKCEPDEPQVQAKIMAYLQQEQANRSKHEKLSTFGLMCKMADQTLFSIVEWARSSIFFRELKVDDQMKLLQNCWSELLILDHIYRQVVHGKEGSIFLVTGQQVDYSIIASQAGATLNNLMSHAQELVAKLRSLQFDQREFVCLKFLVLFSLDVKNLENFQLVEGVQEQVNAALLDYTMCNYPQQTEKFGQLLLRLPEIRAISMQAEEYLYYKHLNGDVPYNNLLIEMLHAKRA
Assay [7] concerns the target Steroidogenic factor 1 (Homo sapiens) (UniProt Q13285). The assay can be described thus: SF1 (NR5A1) inverse agonists, counter-screen for LRH-1 inverse agonist project, cell-based, luminescence, high throughput (AID 651614; in the data active = inhibition above about 44%;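 note: cells cotransfected with StAR promoter reporter and SF1 expression vector; 0% = vehicle on cells with receptor and 100% = vehicle on cells lacking receptor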). To be noted: cell-based SF1 luciferase reporter, at 3.6 µM, hits give high values.
Assay [8] can be described thus: VP16 transactivation reporter inhibitors, counter-screen for LRH-1 inverse agonist project, cell-based, luminescence, high throughput (AID 651615; in the data active = inhibition above about 33%). The settings on record: Gal4-VP16 luciferase reporter cells, at 3.6 µM, hits give high values.

Chain of Steroidogenic factor 1 (Homo sapiens) (Q13285 whole entry, looked up, the tested form may be a part): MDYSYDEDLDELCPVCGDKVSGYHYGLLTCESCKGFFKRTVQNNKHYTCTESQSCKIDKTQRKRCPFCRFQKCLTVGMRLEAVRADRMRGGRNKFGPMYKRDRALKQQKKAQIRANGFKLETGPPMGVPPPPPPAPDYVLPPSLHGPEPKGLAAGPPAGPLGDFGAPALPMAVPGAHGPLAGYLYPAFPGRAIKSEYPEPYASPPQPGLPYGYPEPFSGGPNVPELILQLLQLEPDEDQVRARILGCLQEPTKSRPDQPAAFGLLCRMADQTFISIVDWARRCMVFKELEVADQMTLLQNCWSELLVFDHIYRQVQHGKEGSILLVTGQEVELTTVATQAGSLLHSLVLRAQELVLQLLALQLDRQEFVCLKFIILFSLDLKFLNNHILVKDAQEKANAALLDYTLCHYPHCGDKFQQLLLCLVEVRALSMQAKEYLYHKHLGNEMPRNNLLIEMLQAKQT

Usually inhibition stands for the relative decrease from the control value, in per cent. `COc1ccc(-c2c[n+]3c(n2-c2ccc(C)cc2)CCCCC3)cc1`: the inhibition in assay [1] was 36.5%; in assay [2] it was 60.1% (active); in assay [3], 32.6%; in assay [4] it was 60.2% (active); in assay [5], 53% (active); in assay [6], 105% (active). The inhibition was 82% (active) in assay [7] and 73.7% (active) in assay [8].

On to `Nc1ccc(S(=O)(=O)NNC(=O)C(=O)NNc2ccccc2)cc1`, for which the inhibition in assay [1] is 12.2%; in assay [2], 8.16%; in assay [3] it was -15.5%; in assay [4], 18.5%; in assay [5], 5.29%; in assay [6], 18.9%. Also, the inhibition in assay [7] was 17.6%; in assay [8] it was 39.2% (active).

With `CCn1c(C)cc(C(=O)COC(=O)c2ccccc2[N+](=O)[O-])c1C`, the inhibition in assay [1] is 92.9% (active); in assay [2] it was 90.4% (active); in assay [3] it was 86.8% (active); in assay [4], 86.1% (active); in assay [5], 83.5% (active); in assay [6], 83.8% (active). Further, the inhibition is 83.6% (active) in assay [7] and 81.4% (active) in assay [8].

Regarding `CC(C)CCCCCCCCCCCCC(=O)NCC(=O)NC1C(O)C(O)C(Nc2ncnc3nc[nH]c23)OC1C(O)CO` (centres undefined), the inhibition in assay [1] was 96.9% (active); in assay [2], 95.9% (active); in assay [3], 94.2% (active); in assay [4], 95.4% (active); in assay [5], 96.7% (active); in assay [6], 110% (active). For the same compound, the values for the inhibition in assay [7] and in assay [8] were 98.1% (active) and 98.2% (active), respectively.

On to `Cc1ccc(-n2c(-c3ccccc3)c[n+]3c2CCc2ccccc2-3)c(C)c1`, for which the inhibition in assay [1] is 61.7% (active); in assay [2], 68.1% (active); in assay [3], 42.5%; in assay [4], 69.4% (active); in assay [5] it was 57.4% (active); in assay [6], 107% (active). Further, the inhibition in assay [7] was 87.7% (active); in assay [8], 91.7% (active).

As for `COC(=O)c1c(NC(=O)c2cccc([N+](=O)[O-])c2)sc(C(N)=O)c1C`, the inhibition in assay [1] was 23.4%; in assay [2], 55.9% (active); in assay [3], 18.9%; in assay [4] it was 47.2% (active); in assay [5], 46.9% (active); in assay [6] it was 84.6% (active). Besides, the inhibition was 80.5% (active) in assay [7] and 69.2% (active) in assay [8].

Consider `CC1CCc2nc(NC(=O)CSc3nc4ccccc4o3)sc2C1` (centres undefined), for which the inhibition is 14.2% in assay [1]; 15.8% in assay [2]; -11.1% in assay [3]; -33.6% in assay [4]; 5.74% in assay [5]; -27.5% in assay [6]. Besides, the inhibition was 7.34% in assay [7] and -33.5% in assay [8].

On to `N=c1c2c(n(Cc3ccc(Br)cc3)c3c1CCC3)CCCC2`, for which the inhibition in assay [1] is 51.3% (active); in assay [2], 67.7% (active); in assay [3], 45.7%; in assay [4], 70.5% (active); in assay [5], 60.2% (active); in assay [6] it was 111% (active). Further, the inhibition was 86.3% (active) in assay [7] and 89.9% (active) in assay [8].
